From PubChem BioAssay (Tox21)
Results filed as inconclusive are left out. A call without a number means that no potency is given here. The source made the active and inactive calls. The call rests on the fitted dose curve; in most records, active means well fitted cell-killing curve with a large enough effect in the repeat runs; inconclusive means weak or mixed curves, or effect the other way; inactive means flat fitted curve, though single readings scatter.

Assay: qHTS assay to identify small molecule antagonists of the estrogen receptor alpha (ER-alpha) signaling pathway using the BG1 cell line in the presence of 0.1 nM 17-beta-estradiol - cell viability counter screen (AID 1259241); further: nearly all actives have a fitted effect of over 40% in size
Conditions: VM7Luc4E2 (BG1) viability, CellTiter-Fluor protease, 22 h, 0.1 nM estradiol agonist added; series mostly up to 92.4 µM
From the text: National Center for Advancing Translational Sciences [NCATS]
NIH Chemical Genomics Center [NCGC]
U.S. Environmental Protection Agency [EPA]
National Institutes of Environmental Health Sciences [NIEHS]
National Toxicology Program [NTP]
U.S. Food and Drug Administration [FDA]
Estrogen receptor (ER), a member of the nuclear hormone receptor plays an important role in development, metabolic homeostasis and reproduction. Two subtypes of ER, ER-alpha and ER-beta, have similar expression patterns with some uniqueness in both types. Endocrine disrupting chemicals (EDCs) and their interactions with steroid hormone receptors like ER causes disruption of normal endocrine function. Therefore, it is important to understand the effect of environmental chemicals in ER signaling pathway. For identifying ER antagonists, VM7Luc4E2 cell line was used to screen against Tox21 compound libraries.
VM7Luc4E2 cell line (provided by Denison MS, University of California) endogenously express full-length ER-alpha and is stably transfected with a plasmid containing four estrogen responsive elements (ERE) upstream of a luciferase reporter gene. The current screening for identification of ER-alpha inhibitors against Tox21 compound libraries used lower concentration (0.1 nM) of 17beta-Estradiol as a stimulator. The cytotoxicity of the Tox21 compound libraries against VM7Luc4E2 cell line was tested by measuring live-cell protease activity using CellTiter-Fluor assay in the same wells.
Tox21 Assay Protocol Summary:
VM7Luc4E2 cells were cultured in phenol red free assay medium containing 10% charcoal stripped FBS for 5 days prior to the assay. The cells were dispensed at 4,000 cells/well in 4 uL of assay medium into white wall/solid-bottom 1536-well plates (Corning Life Sciences, Corning, NY) using a Multidrop Combi (ThermoFisher Scientific, Waltham, MA) dispenser. After the assay plates were incubated at 37C and 5% CO2 for 24 hr, 23 nL of compounds dissolved in DMSO, positive controls or DMSO only was transferred to the assay plates by a Pintool station (Kalypsys, San Diego, CA). The transfer of compounds was followed by the addition of 1 uL of 0.1 nM (final concentration) agonist (17beta-Estradiol)/assay medium using a Flying Reagent Dispenser (FRD, Aurora Discovery, San Diego, CA). The plates were incubated at 37C and 5% CO2 for 22 hr. For cytotoxicity assay, 1 uL of CellTiter-Fluor reagent (Promega Corporation, Madison, WI) was added to each well using the FRD and after 30 min incubation at 37C and 5% CO2, The fluorescence intensity was measured using ViewLux plate reader (PerkinElmer, Shelton, CT).
Potency means the concentration at half of the fitted maximal effect.

| Structure (SMILES) | Potency | activity change, negative = cytotoxicity |
| --- | --- | --- |
| CC(CO)(CO)C(=O)O | inactive | – |
| CO[C@@H]1[C@@H](OC)[C@H](C)[C@@](O)(CC(=O)O)O[C@H]1[C@H](C)[C@H]1O[C@@]2(CC[C@@](C)([C@H]3CC[C@@](C)([C@@H]4O[C@@H]([C@H]5O[C@](C)(O)[C@H](C)C[C@@H]5C)C[C@@H]4OC4C[C@H](OC)[C@@H](OC)[C@H](C)O4)O3)O2)C[C@H](O)[C@H]1C (stereo not given in full) | 3.35 µM (active) | – |
| CC(C)N=C=NC(C)C | inactive | – |
| C[C@@H]1C[C@H]2[C@@H]3CCC4=CC(=O)C=C[C@]4(C)[C@@]3(F)[C@@H](O)C[C@]2(C)[C@@]1(O)C(=O)COP(=O)(O)O | inactive | – |
| O=C(O)CNC(=O)c1ccccc1I | inactive | – |
| CC1=C2[C@@H]([C@H](C)CC[C@H]2/C=C(\C)C(=O)O)[C@H](O)C1 | inactive | – |
| Nc1ccc(S(=O)(=O)NCc2ccccc2)cc1 | inactive | – |
| O=C(O)CO | inactive | – |
| CCCCCCCC(=O)Oc1c(Br)cc(C#N)cc1Br | inactive | – |
| ClC1=C(Cl)C1(Cl)Cl | inactive | – |
| CNc1c2c(nn1C)CCCC2 | inactive | – |
| CC(=O)OCCC(C)CC(C)(C)C (stereo not given) | inactive | – |
| CC1=CC[C@@]23C[C@@H]1C(C)(C)[C@@H]2CC[C@H]3C | inactive | – |
| C=CC(=O)O | inactive | – |
| O=C(/C=C/c1ccc([N+](=O)[O-])cc1)c1ccccc1 | inactive | – |
| CC(C)OC(=O)c1ccccc1C(=O)OC(C)C | inactive | – |
| COc1ccc(/C=C/C(=O)c2ccc(OC)cc2OC)cc1 | inactive | – |
| CC1CCCO1 (stereo not given) | inactive | – |
| COc1cc(NS(=O)(=O)c2ccc(N)cc2)nc(C)n1 | inactive | – |
| CC12CC3CC(C)(C1)CC(N)(C3)C2 | inactive | – |

| Structure (SMILES) | Potency | activity change, negative = cytotoxicity |
| --- | --- | --- |
| CC(CCc1ccc(O)cc1)NCCc1ccc(O)c(O)c1 (stereo not given) | inactive | – |
| CCN(CC)c1ccc(C(=C2C=CC(=[N+](CC)CC)C=C2)c2ccc(S(=O)(=O)O)cc2S(=O)(=O)[O-])cc1 | 12.2 µM (active) | – |
| Cc1cccc2sc(N)nc12 | inactive | – |
| CC(=O)NCCO | inactive | – |
| CSCC[C@H](NC(=O)[C@H](Cc1c[nH]c2ccccc12)NC(=O)CCNC(=O)OC(C)(C)C)C(=O)N[C@@H](CC(=O)O)C(=O)N[C@@H](Cc1ccccc1)C(N)=O | inactive | – |
| CCCCCCCC/C=C\CCCCCCCC(=O)OCCO | inactive | – |
| O=C1CC[C@@H](C(=O)O)N1 | inactive | – |
| CCOC(=O)Oc1ccc(CCNC(=O)[C@H](CCSC)NC(C)=O)cc1OC(=O)OCC | inactive | – |
| O=C(O)CCC(=O)c1ccc(-c2ccccc2)cc1 | inactive | – |
| CCCCCc1ccco1 | inactive | – |
| CC(C)(C)NCC(O)COc1cccc2c1C[C@H](O)[C@H](O)C2 (stereo not given in full) | inactive | – |
| COC(OC)OC | inactive | – |
| Nc1ccc(F)cc1 | inactive | – |
| FC(F)(F)C(F)(F)C(F)(F)C(F)(F)CCI | inactive | – |
| Cc1ccc2nc(N)[nH]c(=O)c2c1Sc1ccncc1 | inactive | – |
| Cc1ccc2c(c1)CCCN2 | inactive | – |
| CC(C)CC(O)CC(C)C | inactive | – |
| c1ccc2sc(SSc3nc4ccccc4s3)nc2c1 | – | 8.69% [at 19 µM] (inactive) |
| CC1CCc2nccnc21 (stereo not given) | inactive | – |
| CCCCCCC(CO)CCCC (stereo not given) | inactive | – |
